Assay results as given in PubChem BioAssay.
Activity calls are given as the source filed them. Unless noted, how the calls were made is not given here.

Assays:
[1] = system: XIP peptide (Xip251-270) binding; assay: small-molecule binders of XIP peptide, primary screen, biochemical, small-molecule microarray, fluorescence 635/667 nm, 0.1 µg/mL protein (AID 1182); settings: fluorescent protein binding, 635 nm, higher = more signal, called active from +8 up or from −8 down
XIP peptide (Xip251-270) = assay: small-molecule binders of XIP peptide, primary screen, biochemical, small-molecule microarray, fluorescence 635/667 nm, 0.5 µg/mL protein (AID 1183); settings: small-molecule microarray binding, fluorescence 635 nm; higher = more signal
[2] = Plasmodium falciparum growth inhibition, primary screen, strain 3D7, DAPI fluorescence, 100 nL (AID 1184);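 further: parasites grown inside human red blood cells in medium with human serum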; settings: P. falciparum 3D7 growth, 3 d, higher = more signal
[3] = target: Homeobox protein Hox-A13 (Mus musculus) (UniProt Q62424); assay: inhibitors of HoxA13-DNA binding, primary screen, biochemical, fluorescence polarization, labeled oligonucleotide (AID 1185); settings: 15 min, higher = more signal, called active from +8 up or from −8 down
[4] = inhibitors of hydroxyurea-induced Chk1 phosphorylation, primary screen, imaging, HeLa, phospho-Chk1 antibody, percent positive cells (AID 1186); settings: hydroxyurea-induced phospho-Chk1 immunofluorescence imaging, higher = more signal
[5] = inhibitors of hydroxyurea-induced Chk1 phosphorylation, primary screen, imaging, HeLa, phospho-Chk1 nuclear intensity (AID 1187); settings: hydroxyurea-induced phospho-Chk1 immunofluorescence imaging, higher = more signal

Chain of Homeobox protein Hox-A13 (Mus musculus) (Q62424 whole entry, looked up): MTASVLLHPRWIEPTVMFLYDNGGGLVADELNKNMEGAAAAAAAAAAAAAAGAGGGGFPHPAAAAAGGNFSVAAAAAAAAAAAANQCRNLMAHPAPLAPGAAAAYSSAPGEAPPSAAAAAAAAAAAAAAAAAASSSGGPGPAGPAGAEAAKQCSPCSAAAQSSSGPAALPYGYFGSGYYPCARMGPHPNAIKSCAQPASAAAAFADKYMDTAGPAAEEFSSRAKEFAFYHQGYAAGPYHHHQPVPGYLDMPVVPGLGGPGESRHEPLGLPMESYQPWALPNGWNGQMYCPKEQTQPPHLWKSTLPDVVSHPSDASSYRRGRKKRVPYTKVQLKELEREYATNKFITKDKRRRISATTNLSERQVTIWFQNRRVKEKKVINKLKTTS

Row | Structure (SMILES) | composite z-score [1] | composite z-score (XIP peptide (Xip251-270)) | z-score [2] | z-score [3] | z-score [4] | z-score [5]
1 | CCOC(=O)C[C@H]1[C@H](OC(=O)c2cc3ccccc3oc2=O)[C@@H](NC(=O)C2CCCCC2)c2cc(OCCCO)ccc2N1C(=O)c1ccc2ccccc2n1 | -0.0413 (inactive) | 0.522 | -0.292 | -4.56 (inactive) | 0.453 (inactive) | 0.333 (inactive)
2 | Cc1ccc(N2C(=O)c3ccccc3[C@@H](C(=O)NCc3ccccc3)[C@@H]2c2ccc(CO)cc2)nc1 | -0.337 (inactive) | -0.98 | -0.432 | -0.681 (inactive) | -0.639 (inactive) | -0.627 (inactive)
3 | C=CC[C@]1(C(=O)NCC(O)CO)N=C(c2ccc(OCCCO)cc2)O[C@H]1c1ccccc1 (some centres not stated) | 0.654 (inactive) | 0.124 | -0.851 | -5.04 (inactive) | -0.147 (inactive) | -0.0911 (inactive)
4 | C=CCC(OC(C)=O)[C@@H]1[C@@H](N(Cc2cccc3ccccc23)C(=O)c2ccc(C)cc2)c2cc(OCCCO)ccc2N1C(=O)c1ccc(-c2ccccc2)cc1 (some centres not stated) | -0.115 (inactive) | 0.481 | -1.93 | -0.128 (inactive) | -0.35 (inactive) | -0.844 (inactive)
5 | CCCNC(=O)[C@@H]1c2ccccc2C(=O)N(C2CCCCC2)[C@H]1c1ccc(CO)cc1 | 0.521 (inactive) | 0.749 | -0.939 | -3.69 (inactive) | 0.108 (inactive) | -0.138 (inactive)
6 | CC(c1ccccc1)C(O)C1C=CC2C(=O)N(C)C(=O)C2N1N(c1ccccc1)c1ccccc1 (configuration not stated) | 0.0311 (inactive) | -0.62 | -0.141 | -4.26 (inactive) | 0.75 (inactive) | -0.173 (inactive)
7 | Cc1ccc(S(=O)(=O)N2[C@@H](c3ccccc3)C(C(=O)O)=CC[C@H]2c2ccccc2)cc1 | -0.141 (inactive) | 0.0514 | -1.02 | -3.76 (inactive) | -0.354 (inactive) | -0.449 (inactive)
8 | Cc1ccc(N2C(=O)c3ccccc3[C@](C)(C(=O)NCC(C)C)[C@@H]2c2ccc(CO)cc2)nc1 | -0.223 (inactive) | -0.662 | 0.11 | -2 (inactive) | 0.341 (inactive) | 0.123 (inactive)
9 | COc1ccc(-c2cc3c(c(-c4ccccc4)n2)[Si](C(C)C)(C(C)C)O[C@H]3c2ccccc2)cn1 | 0.64 (inactive) | 0.559 | -2.91 | -2.23 (inactive) | -0.317 (inactive) | -0.344 (inactive)
10 | C=CCC(OC(C)=O)[C@@H]1[C@@H](N(Cc2cc3ccccc3o2)C(=O)Cc2ccc(F)cc2)c2cc(OCCCO)ccc2N1C(=O)c1ccc(-c2ccccc2)cc1 (some centres not stated) | -0.618 (inactive) | -0.666 | -0.0101 | -1.04 (inactive) | 0.0934 (inactive) | 0.192 (inactive)
11 | CCOC(=O)C1=C[C@@H](c2ccccc2)N(S(=O)(=O)c2ccc(C)cc2)[C@H]1c1ccc(F)cc1 | 0.346 (inactive) | 0.382 | -2.17 | -0.178 (inactive) | 0.0332 (inactive) | -0.293 (inactive)
12 | CO[C@]12C=C(Br)[C@@H](C[C@@H]1c1ccccc1)[C@@]1(CO1)C2=O | 0.484 (inactive) | 0.521 | -1.03 | -0.507 (inactive) | -0.655 (inactive) | -0.337 (inactive)
13 | O=C1C2C=CC(C(O)c3ccccc3)N(n3cnnc3)C2C(=O)N1Cc1ccccc1 (configuration not stated) | -0.377 (inactive) | -0.179 | 0.454 | -2.02 (inactive) | -1.25 (inactive) | -1.21 (inactive)
14 | O=C1C2C=CC(C(O)C(c3ccccc3)c3ccccc3)N(Nc3ccc([N+](=O)[O-])cc3)C2C(=O)N1c1ccccc1 (configuration not stated) | -0.0268 (inactive) | 0.747 | 0.535 | -1.88 (inactive) | 0.349 (inactive) | 0.0443 (inactive)
15 | C=C(CCCC)/C(=C/C[C@@H](OC(=O)c1ccncc1)c1cccc(OCCO)c1)c1cc(C(=O)OC)ccc1OC | 1.33 (inactive) | 0.74 | -3.09 | -3.11 (inactive) | 0.0994 (inactive) | 0.74 (inactive)
16 | CC(C)(C)OC(=O)CC[C@]1(C(=O)NCCN2CCOCC2)N=C(c2ccc(OCCCO)cc2)O[C@H]1c1ccccc1CN=[N+]=[N-] | 1.16 (inactive) | 0.58 | -0.867 | -4.75 (inactive) | -0.593 (inactive) | -0.6 (inactive)

Row | Structure (SMILES) | composite z-score [1] | composite z-score (XIP peptide (Xip251-270)) | z-score [2] | z-score [3] | z-score [4] | z-score [5]
17 | COc1ccc([C@H]2C[C@H]3C(Br)=C[C@]2(OC)C(=O)[C@]32CO2)cc1 | 0.288 (inactive) | 0.261 | 0.755 | -1.48 (inactive) | -0.445 (inactive) | -0.0049 (inactive)
18 | O=C1C[C@@](C(=O)NCCN2CCOCC2)(c2ccc([N+](=O)[O-])cc2)[C@@H](c2ccc(CO)cc2)N1C1CCCCC1 | 1.01 (inactive) | 0.818 | -1.6 | -4.21 (inactive) | -0.0132 (inactive) | 0.434 (inactive)
19 | Cc1ccc(S[C@]2(C(=O)NC(C)C)CC(=O)N(Cc3cc(C(F)(F)F)cc(C(F)(F)F)c3)[C@@H]2c2ccc(CO)cc2I)cc1 | 0.351 (inactive) | 0.667 | 0.201 | -2.81 (inactive) | 0.392 (inactive) | 0.52 (inactive)
20 | O=C(NCc1ccccc1)[C@@]1(Cc2ccccc2)COC(c2ccc(OCCCO)cc2)=N1 | 0.489 (inactive) | 0.75 | -2.15 | -4.9 (inactive) | -0.583 (inactive) | -0.649 (inactive)
21 | COCCOC(=O)N1C(=O)[C@@]2(c3ccccc31)[C@H](C(=O)N1CCc3cc(OC)c(OC)cc3C1)[C@H]1C(=O)O[C@H](c3ccccc3)[C@H](c3ccccc3)N1[C@@H]2c1ccccc1OCCO | 0.227 (inactive) | 0.741 | -1.9 | -0.573 (inactive) | -0.0955 (inactive) | -0.08 (inactive)
22 | O=C(CS)NCCCCCNC(=O)[C@H]1C[C@H]2C(=O)N3CCC[C@H]3C(=O)N2[C@H]1c1ccc(O)cc1 | 0.215 (inactive) | -1.02 | -0.0463 | -3.01 (inactive) | 0.23 (inactive) | 0.426 (inactive)
23 | CO[C@H]1O[C@H](CO)[C@@H](OC(=O)Nc2ccc(Oc3ccccc3)cc2)[C@H](OC(=O)Nc2ccccc2-c2ccccc2)[C@H]1OC(=O)Nc1ccccc1-c1ccccc1 | 1.57 (inactive) | 0.832 | -2.09 | 0.193 (inactive) | -0.0605 (inactive) | 0.413 (inactive)
24 | Cc1ccc(S[C@]2(C(=O)NCCN3CCOCC3)CC(=O)N(C3Cc4ccccc4C3)[C@@H]2c2ccc(CO)cc2I)cc1 | 0.669 (inactive) | 0.771 | -0.861 | -2.43 (inactive) | 0.18 (inactive) | 0.764 (inactive)
25 | COC(=O)C1=CC(c2ccc(CO)cc2)=CC(c2cccs2)N(Cc2cccc(OC(F)(F)F)c2)C=C1C(=O)OC (configuration not stated) | 2.19 (inactive) | 0.79 | -1.91 | -8.1 (active) | 0.311 (inactive) | 0.206 (inactive)
26 | C=CCC(OC(C)=O)[C@@H]1[C@@H](N(Cc2cccc3ccccc23)C(=O)Cc2ccc(F)cc2)c2cc(OCCCO)ccc2N1C(=O)Cc1ccc2ccccc2c1 (some centres not stated) | -0.741 (inactive) | 0.57 | -1.17 | -0.474 (inactive) | -0.579 (inactive) | -0.516 (inactive)
27 | COc1cc2c(cc1OC)CN(C(=O)[C@@H]1[C@H]3C(=O)O[C@H](c4ccccc4)[C@H](c4ccccc4)N3[C@H](c3ccccc3OCCO)[C@@]13C(=O)Nc1ccccc13)CC2 | 1.79 (inactive) | 0.829 | -2.18 | 0.829 (inactive) | 0.306 (inactive) | 0.876 (inactive)
28 | CN1C(=O)C2C=CC(C(O)C3CC=CCC3)N(Nc3ccccc3)C2C1=O (configuration not stated) | 0.769 (inactive) | 0.795 | 0.235 | -3.96 (inactive) | 0.202 (inactive) | 0.25 (inactive)
29 | COc1ccc(NN2C(C(O)c3cc(OC)c(OC)c(OC)c3)C=CC3C(=O)N(C4CCCCC4)C(=O)C32)cc1 (configuration not stated) | -0.0682 (inactive) | 0.758 | -1.11 | -4.58 (inactive) | 0.071 (inactive) | -0.378 (inactive)
30 | COC(=O)[C@@]1(Cc2ccc(OC)cc2)[C@H]2c3cc(C(=O)N(C)C)n(CCc4ccc(OC)c(Br)c4)c3C[C@H]2CN1C(=O)c1ccccc1 | 0.717 (inactive) | 0.351 | -1.28 | -0.511 (inactive) | 1.02 (inactive) | 0.463 (inactive)
31 | O=C1O[C@H](c2ccccc2)[C@H](c2ccccc2)N2[C@H]1[C@@H](C(=O)NC[C@H](O)c1ccccc1)[C@]1(C(=O)Nc3ccc(C#CC4(O)CCCCCC4)cc31)[C@H]2c1ccc(OCCO)cc1 | -0.342 (inactive) | 0.799 | -1.45 | 0.199 (inactive) | -0.309 (inactive) | -0.412 (inactive)
32 | CC1CC/C=C\[C@H]2OC34C=CCN(Cn5nnc6ccccc65)C(=O)[C@H]3N(C(C)CO)C(=O)[C@@H]4C2C(=O)O1 (some centres not stated) | 0.205 (inactive) | 0.0783 | 0.189 | -4.29 (inactive) | -0.087 (inactive) | -0.361 (inactive)
